# Read-outs that look alike come from different tables or passages of the source.
# Tests used:
# NUAK1 = conditions: read-out: apparent Kd, n = 1
# NUAK2 = conditions: read-out: apparent Kd, n = 1
# [1] = compound concentrations:100 nM and 1000 nM (sheet 'Lestaurtinib' of Supplementary Table 1),run:Lestaurtinib_02765_R1,Plate:MR026
# [2] = compound concentrations:100 nM and 1000 nM (sheet 'Lestaurtinib' of Supplementary Table 1),run:Lestaurtinib_02765_R3,Plate:MR026
# [3] = compound concentrations:100 nM and 1000 nM (sheet 'Lestaurtinib' of Supplementary Table 1),run:Lestaurtinib_02768_R2,Plate:MR028
# [4] = compound concentrations:100 nM and 1000 nM (sheet 'Lestaurtinib' of Supplementary Table 1),run:Lestaurtinib_02768_R3,Plate:MR028
# [5] = compound concentrations:100 nM and 1000 nM (sheet 'Lestaurtinib' of Supplementary Table 1),run:Lestaurtinib_02795_R1,Plate:MR022
# [6] = compound concentrations:100 nM and 1000 nM (sheet 'Lestaurtinib' of Supplementary Table 1),run:Lestaurtinib_02795_R2,Plate:MR022
# [7] = compound concentrations:100 nM and 1000 nM (sheet 'Lestaurtinib' of Supplementary Table 1),run:Lestaurtinib_02795_R3,Plate:MR022
# [8] = compound concentrations:100 nM and 1000 nM (sheet 'Lestaurtinib' of Supplementary Table 1),run:Lestaurtinib_02802_R3,Plate:MR029
# [9] = compound concentrations:100 nM and 1000 nM (sheet 'Lestaurtinib' of Supplementary Table 1),run:Lestaurtinib_02896_R1,Plate:MR030
substance,measurement,setting,value
Lestaurtinib,potency estimated from few doses,NUAK1; [1],74.4 nM
same,potency estimated from few doses,NUAK1; [2],64.4 nM
same,potency estimated from few doses,"NUAK1; compound concentrations:100 nM and 1000 nM (sheet 'Lestaurtinib' of Supplementary Table 1),run:Lestaurtinib_02766_R1,Plate:MR027",97.5 nM
same,potency estimated from few doses,"NUAK1; compound concentrations:100 nM and 1000 nM (sheet 'Lestaurtinib' of Supplementary Table 1),run:Lestaurtinib_02766_R3,Plate:MR027",92.8 nM
same,potency estimated from few doses,NUAK1; [3],41.7 nM
same,potency estimated from few doses,NUAK1; [4],48.7 nM
same,potency estimated from few doses,NUAK1; [5],62.8 nM
same,potency estimated from few doses,NUAK1; [6],38.6 nM
same,potency estimated from few doses,NUAK1; [7],165 nM
same,potency estimated from few doses,"NUAK1; compound concentrations:100 nM and 1000 nM (sheet 'Lestaurtinib' of Supplementary Table 1),run:Lestaurtinib_02802_R1,Plate:MR029",72.2 nM
same,potency estimated from few doses,NUAK1; [8],44.9 nM
same,potency estimated from few doses,NUAK1; [9],52.5 nM
same,potency estimated from few doses,"NUAK1; compound concentrations:100 nM and 1000 nM (sheet 'Lestaurtinib' of Supplementary Table 1),run:Lestaurtinib_02896_R3,Plate:MR030",55.1 nM
same,potency estimated from few doses,"NUAK1; compound concentrations:100 nM and 1000 nM (sheet 'Lestaurtinib' of Supplementary Table 1),run:Lestaurtinib_03172_R2,Plate:MR031",66.5 nM
same,potency estimated from few doses,"NUAK1; compound concentrations:100 nM and 1000 nM (sheet 'Lestaurtinib' of Supplementary Table 1),run:Lestaurtinib_03172_R3,Plate:MR031",62.7 nM
same,potency estimated from few doses,"NUAK1; compound concentrations:100 nM and 1000 nM (sheet 'Lestaurtinib' of Supplementary Table 1),run:Lestaurtinib_03252_R1,Plate:MR032",51.7 nM
same,potency estimated from few doses,"NUAK2; compound concentrations:100 nM and 1000 nM (sheet 'Lestaurtinib' of Supplementary Table 1),run:Lestaurtinib_02339_R1,Plate:MR001",489 nM
same,potency estimated from few doses,"NUAK2; compound concentrations:100 nM and 1000 nM (sheet 'Lestaurtinib' of Supplementary Table 1),run:Lestaurtinib_02339_R2,Plate:MR001",23.7 nM
same,potency estimated from few doses,"NUAK2; compound concentrations:100 nM and 1000 nM (sheet 'Lestaurtinib' of Supplementary Table 1),run:Lestaurtinib_02339_R3,Plate:MR001",373 nM
same,potency estimated from few doses,"NUAK2; compound concentrations:100 nM and 1000 nM (sheet 'Lestaurtinib' of Supplementary Table 1),run:Lestaurtinib_02364_R3,Plate:MR002",260 nM
same,potency estimated from few doses,"NUAK2; compound concentrations:100 nM and 1000 nM (sheet 'Lestaurtinib' of Supplementary Table 1),run:Lestaurtinib_02367_R1,Plate:MR003",873 nM
same,potency estimated from few doses,"NUAK2; compound concentrations:100 nM and 1000 nM (sheet 'Lestaurtinib' of Supplementary Table 1),run:Lestaurtinib_02367_R2,Plate:MR003",382 nM
same,potency estimated from few doses,"NUAK2; compound concentrations:100 nM and 1000 nM (sheet 'Lestaurtinib' of Supplementary Table 1),run:Lestaurtinib_02381_R1,Plate:MR004",394 nM
same,potency estimated from few doses,"NUAK2; compound concentrations:100 nM and 1000 nM (sheet 'Lestaurtinib' of Supplementary Table 1),run:Lestaurtinib_02381_R2,Plate:MR004",113 nM
same,potency estimated from few doses,"NUAK2; compound concentrations:100 nM and 1000 nM (sheet 'Lestaurtinib' of Supplementary Table 1),run:Lestaurtinib_02407_R2,Plate:MR005",70.6 nM
same,potency estimated from few doses,"NUAK2; compound concentrations:100 nM and 1000 nM (sheet 'Lestaurtinib' of Supplementary Table 1),run:Lestaurtinib_02422_R1,Plate:MR006",77.8 nM
same,potency estimated from few doses,"NUAK2; compound concentrations:100 nM and 1000 nM (sheet 'Lestaurtinib' of Supplementary Table 1),run:Lestaurtinib_02422_R2,Plate:MR006",44.9 nM
same,potency estimated from few doses,"NUAK2; compound concentrations:100 nM and 1000 nM (sheet 'Lestaurtinib' of Supplementary Table 1),run:Lestaurtinib_02437_R1,Plate:MR007",140 nM
same,potency estimated from few doses,"NUAK2; compound concentrations:100 nM and 1000 nM (sheet 'Lestaurtinib' of Supplementary Table 1),run:Lestaurtinib_02438_R1,Plate:MR008",22.1 nM
same,potency estimated from few doses,"NUAK2; compound concentrations:100 nM and 1000 nM (sheet 'Lestaurtinib' of Supplementary Table 1),run:Lestaurtinib_02443_R1,Plate:MR009",70 nM
same,potency estimated from few doses,"NUAK2; compound concentrations:100 nM and 1000 nM (sheet 'Lestaurtinib' of Supplementary Table 1),run:Lestaurtinib_02443_R2,Plate:MR009",75.5 nM
same,potency estimated from few doses,"NUAK2; compound concentrations:100 nM and 1000 nM (sheet 'Lestaurtinib' of Supplementary Table 1),run:Lestaurtinib_02443_R3,Plate:MR009",696 nM
same,potency estimated from few doses,"NUAK2; compound concentrations:100 nM and 1000 nM (sheet 'Lestaurtinib' of Supplementary Table 1),run:Lestaurtinib_02473_R2,Plate:MR010",100 nM
same,potency estimated from few doses,"NUAK2; compound concentrations:100 nM and 1000 nM (sheet 'Lestaurtinib' of Supplementary Table 1),run:Lestaurtinib_02473_R3,Plate:MR010",53.1 nM
same,potency estimated from few doses,"NUAK2; compound concentrations:100 nM and 1000 nM (sheet 'Lestaurtinib' of Supplementary Table 1),run:Lestaurtinib_02482_R1,Plate:MR011",165 nM
same,potency estimated from few doses,"NUAK2; compound concentrations:100 nM and 1000 nM (sheet 'Lestaurtinib' of Supplementary Table 1),run:Lestaurtinib_02482_R2,Plate:MR011",98 nM
same,potency estimated from few doses,"NUAK2; compound concentrations:100 nM and 1000 nM (sheet 'Lestaurtinib' of Supplementary Table 1),run:Lestaurtinib_02482_R3,Plate:MR011",133 nM
same,potency estimated from few doses,"NUAK2; compound concentrations:100 nM and 1000 nM (sheet 'Lestaurtinib' of Supplementary Table 1),run:Lestaurtinib_02487_R1,Plate:MR012",87.5 nM
same,potency estimated from few doses,"NUAK2; compound concentrations:100 nM and 1000 nM (sheet 'Lestaurtinib' of Supplementary Table 1),run:Lestaurtinib_02487_R2,Plate:MR012",208 nM
same,potency estimated from few doses,"NUAK2; compound concentrations:100 nM and 1000 nM (sheet 'Lestaurtinib' of Supplementary Table 1),run:Lestaurtinib_02487_R3,Plate:MR012",85.6 nM
same,potency estimated from few doses,"NUAK2; compound concentrations:100 nM and 1000 nM (sheet 'Lestaurtinib' of Supplementary Table 1),run:Lestaurtinib_02496_R1,Plate:MR013",931 nM
same,potency estimated from few doses,"NUAK2; compound concentrations:100 nM and 1000 nM (sheet 'Lestaurtinib' of Supplementary Table 1),run:Lestaurtinib_02496_R3,Plate:MR013",50.7 nM
same,potency estimated from few doses,"NUAK2; compound concentrations:100 nM and 1000 nM (sheet 'Lestaurtinib' of Supplementary Table 1),run:Lestaurtinib_02566_R3,Plate:MR014",517 nM
same,potency estimated from few doses,"NUAK2; compound concentrations:100 nM and 1000 nM (sheet 'Lestaurtinib' of Supplementary Table 1),run:Lestaurtinib_02572_R1,Plate:MR015",368 nM
same,potency estimated from few doses,"NUAK2; compound concentrations:100 nM and 1000 nM (sheet 'Lestaurtinib' of Supplementary Table 1),run:Lestaurtinib_02572_R2,Plate:MR015",96.7 nM
same,potency estimated from few doses,"NUAK2; compound concentrations:100 nM and 1000 nM (sheet 'Lestaurtinib' of Supplementary Table 1),run:Lestaurtinib_02584_R1,Plate:MR017",207 nM
same,potency estimated from few doses,"NUAK2; compound concentrations:100 nM and 1000 nM (sheet 'Lestaurtinib' of Supplementary Table 1),run:Lestaurtinib_02584_R3,Plate:MR017",259 nM
same,potency estimated from few doses,"NUAK2; compound concentrations:100 nM and 1000 nM (sheet 'Lestaurtinib' of Supplementary Table 1),run:Lestaurtinib_02601_R3,Plate:MR018",396 nM
same,potency estimated from few doses,"NUAK2; compound concentrations:100 nM and 1000 nM (sheet 'Lestaurtinib' of Supplementary Table 1),run:Lestaurtinib_02606_R1,Plate:MR019",140 nM
same,potency estimated from few doses,"NUAK2; compound concentrations:100 nM and 1000 nM (sheet 'Lestaurtinib' of Supplementary Table 1),run:Lestaurtinib_02606_R2,Plate:MR019",121 nM
same,potency estimated from few doses,"NUAK2; compound concentrations:100 nM and 1000 nM (sheet 'Lestaurtinib' of Supplementary Table 1),run:Lestaurtinib_02606_R3,Plate:MR019",154 nM
same,potency estimated from few doses,"NUAK2; compound concentrations:100 nM and 1000 nM (sheet 'Lestaurtinib' of Supplementary Table 1),run:Lestaurtinib_02624_R1,Plate:MR020",92.2 nM
same,potency estimated from few doses,"NUAK2; compound concentrations:100 nM and 1000 nM (sheet 'Lestaurtinib' of Supplementary Table 1),run:Lestaurtinib_02624_R2,Plate:MR020",93.3 nM
same,potency estimated from few doses,"NUAK2; compound concentrations:100 nM and 1000 nM (sheet 'Lestaurtinib' of Supplementary Table 1),run:Lestaurtinib_02624_R3,Plate:MR020",72.9 nM
same,potency estimated from few doses,"NUAK2; compound concentrations:100 nM and 1000 nM (sheet 'Lestaurtinib' of Supplementary Table 1),run:Lestaurtinib_02741_R1,Plate:MR023",140 nM
same,potency estimated from few doses,"NUAK2; compound concentrations:100 nM and 1000 nM (sheet 'Lestaurtinib' of Supplementary Table 1),run:Lestaurtinib_02741_R2,Plate:MR023",124 nM
same,potency estimated from few doses,"NUAK2; compound concentrations:100 nM and 1000 nM (sheet 'Lestaurtinib' of Supplementary Table 1),run:Lestaurtinib_02741_R3,Plate:MR023",115 nM
same,potency estimated from few doses,"NUAK2; compound concentrations:100 nM and 1000 nM (sheet 'Lestaurtinib' of Supplementary Table 1),run:Lestaurtinib_02748_R3,Plate:MR024",59.8 nM
same,potency estimated from few doses,"NUAK2; compound concentrations:100 nM and 1000 nM (sheet 'Lestaurtinib' of Supplementary Table 1),run:Lestaurtinib_02752_R2,Plate:MR025",68.5 nM
same,potency estimated from few doses,NUAK2; [1],298 nM
same,potency estimated from few doses,"NUAK2; compound concentrations:100 nM and 1000 nM (sheet 'Lestaurtinib' of Supplementary Table 1),run:Lestaurtinib_02765_R2,Plate:MR026",316 nM
same,potency estimated from few doses,NUAK2; [2],88.4 nM
same,potency estimated from few doses,"NUAK2; compound concentrations:100 nM and 1000 nM (sheet 'Lestaurtinib' of Supplementary Table 1),run:Lestaurtinib_02766_R2,Plate:MR027",58.5 nM
same,potency estimated from few doses,"NUAK2; compound concentrations:100 nM and 1000 nM (sheet 'Lestaurtinib' of Supplementary Table 1),run:Lestaurtinib_02768_R1,Plate:MR028",89.9 nM
same,potency estimated from few doses,NUAK2; [3],66.1 nM
same,potency estimated from few doses,NUAK2; [4],146 nM
same,potency estimated from few doses,NUAK2; [5],93.4 nM
same,potency estimated from few doses,NUAK2; [6],95.4 nM
same,potency estimated from few doses,NUAK2; [7],154 nM
same,potency estimated from few doses,"NUAK2; compound concentrations:100 nM and 1000 nM (sheet 'Lestaurtinib' of Supplementary Table 1),run:Lestaurtinib_02802_R2,Plate:MR029",79.5 nM
same,potency estimated from few doses,NUAK2; [8],69.5 nM
same,potency estimated from few doses,NUAK2; [9],90.1 nM
same,potency estimated from few doses,"NUAK2; compound concentrations:100 nM and 1000 nM (sheet 'Lestaurtinib' of Supplementary Table 1),run:Lestaurtinib_02896_R2,Plate:MR030",130 nM

# Source: article PMC11062922 (Nature Chemical Biology, 2023)
